Screens from PubChem.
Only some compounds are listed: those with a hit (about 7.3% of all), similar ones and a draw of the others.
Tau fibril FP = inhibitors of human tau fibril formation | P10636 | K18 P301L tau heparin fibrillization, Alexa594 FP, 6 h | Potency, µM (top dose mostly 57.7 µM), for the others: at the top dose activity, negative = inhibition, most hits filed as inhibitors | 280,000 tested, 0.39% active | AID 1468; further: nearly all actives have a fitted effect of over 55% in size
Target sequence (P10636 561-689 P618L limits assumed): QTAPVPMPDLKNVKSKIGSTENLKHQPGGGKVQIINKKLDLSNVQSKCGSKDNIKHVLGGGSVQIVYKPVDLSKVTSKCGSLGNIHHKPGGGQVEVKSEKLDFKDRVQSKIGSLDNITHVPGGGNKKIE
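Read-out: fluorescence polarization of Alexa 594-labeled tau (0.24 uM), 555 nm excitation, 632 nm emission. Mixtures held 15 uM unlabeled K18 P301L, compound and 20 uM heparin, pH 7 acetate buffer, incubated 6 hr at 37 C.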
RORgamma inh = blocks mouse ROR gamma transcriptional activity; P51450; Drosophila S2 Gal4-RORgamma UAS-luciferase reporter, 20 h; Potency, µM (top dose mostly 53.6 µM), for inactives: at the top dose activity change, negative = inhibition, actives largely listed as inhibitors; 310,000 tested, 5.4% active; further: nearly all actives have a fitted effect of over 60% in size
Target sequence (P51450 whole entry, looked up, the tested form may be a part): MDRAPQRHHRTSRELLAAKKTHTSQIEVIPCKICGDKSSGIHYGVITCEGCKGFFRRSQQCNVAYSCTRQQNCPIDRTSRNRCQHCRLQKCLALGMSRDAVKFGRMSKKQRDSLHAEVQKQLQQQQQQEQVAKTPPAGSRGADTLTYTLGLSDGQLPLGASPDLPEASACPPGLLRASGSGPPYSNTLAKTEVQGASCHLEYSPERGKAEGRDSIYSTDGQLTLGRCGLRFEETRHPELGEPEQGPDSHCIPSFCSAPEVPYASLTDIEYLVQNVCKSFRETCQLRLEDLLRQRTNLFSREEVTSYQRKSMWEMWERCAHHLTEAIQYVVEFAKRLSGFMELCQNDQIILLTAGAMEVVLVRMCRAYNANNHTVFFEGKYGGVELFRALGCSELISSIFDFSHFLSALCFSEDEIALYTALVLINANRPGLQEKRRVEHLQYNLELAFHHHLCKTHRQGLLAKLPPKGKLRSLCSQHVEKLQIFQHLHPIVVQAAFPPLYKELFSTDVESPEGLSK
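Stable Schneider cell line, Gal4 DNA-binding domain fused to ROR gamma, UAS-luciferase. Cmpd 1 hr RT → CuSO4 700 uM final → 20 hr RT → luciferase reagent 10 min → luminescence.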
VP16 counter = counter-screen for ROR gamma inhibitors: Gal4-VP16 reporter | 310,000 tested, 3.5% active | Drosophila S2 Gal4-VP16 UAS-luciferase, luminescence, 20 h | Potency, µM (series often up to 53.6 µM), inactives show at the top dose activity, negative = inhibition, hits mostly inhibitors;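 further: Gal4-VP16 expression switched on by copper sulfate through the metallothionein promoter; nearly all actives have a fitted effect of over 50% in size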
Tau fluor cs = counter-screen for tau fibril formation inhibitors; tau K18 P301L Alexa594 fluorescence, heparin fibrillization; Potency, µM (highest dose often 57.7 µM), inactives show top-dose activity change, negative = decrease; 280,000 tested, 0.93% active; AID 1463; further: nearly all actives have a fitted effect of over 55% in size
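Human K18 P301L tau (15 uM unlabeled plus 0.24 uM Alexa 594-labeled, final) in 100 mM sodium acetate pH 7 was mixed with compound and 20 uM heparin and incubated 6 hr at 37 C.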
Tau fibril ThT = inhibitors of human tau fibril formation, thioflavin T binding. recombinant tau K18 P301L (four-repeat tau fragment), heparin-induced fibrillization, ThT fluorescence. Potency, µM (series often up to 57.4 µM), for the others: at the top dose activity, negative = inhibition, usual class: inhibitors. 270,000 tested, 2.1% active. AID 1460; further: nearly all actives have a fitted effect of over 55% in size
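Aggregation was driven by heparin (20 uM final) acting on recombinant tau […] bearing P301L in 100 mM sodium acetate pH 7; fibrils were detected with Thioflavin T.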
* marks the source's active call; other numbers are inactive results; ? = inconclusive; nt = no result given; ! = a repeat was not active; [ ] = dose if it differs, or a comment. The call rests on the fitted dose curve; in most records, active means well fitted curve in the direction sought with a large enough effect; inconclusive means small, poorly fitted or top-dose-only effect, or another doubt; inactive means no such curve, though single readings can be large; an effect the other way counts as inactive or inconclusive. On the % scale 0 is the no-effect control and ±100 the full control effect; potency means the concentration at half of the fitted maximal effect.

SMILES	Tau fibril FP	RORgamma inh	VP16 counter	Tau fluor cs	Tau fibril ThT
COc1cccc(CN(C)C(=O)c2ccc(N3CCCC3)c([N+](=O)[O-])c2)c1	nt	9.2%	?	nt	nt
CCc1nnc(NC(=O)C2c3ccccc3Oc3ccccc32)s1	?	11.2µM*	?	?	-2.0%
CCOc1cccc(C(=O)NC(=S)Nc2cccc(C)c2)c1	-9.4%	2.51µM*	10µM*	-29.2%	?
CN(C)c1ncc2nc(-c3ccccc3)c(=O)n(C[C@H]3CCCO3)c2n1	nt	-17.0%	-5.4%	nt	nt
O=C(CCN1C(=O)/C(=C/c2cccs2)SC1=S)Nc1ccccc1O	nt	6.3%	-28.9%	nt	nt
Cc1ccccc1OCCNc1cc(N2CC(C)NC(C)C2)ccc1[N+](=O)[O-] (centres undefined)	?	?	?	?	17.8µM*
Cc1ccc(-n2nc(C)c3c2OC(N)=C(C#N)C3c2ccco2)cc1 (centres undefined)	-11.0%	?	1.5%	?	25.1µM*
CCOc1ccc(S(=O)(=O)NCc2ccncc2)cc1	-2.1%	0.0%	1.5%	3.9%	3.0%
CN(C)c1ccc(C(=O)OCC(=O)NC2CCCCCC2)cc1	6.3%	39.9%	3.1%	-12.0%	-15.2%
O=C(Cn1cnc2ccccc21)N/N=C/C(Br)=C/c1ccccc1	4.8%	?	?	-13.8%	-15.4%
COc1cc(C(=O)NCCc2nc3ccccc3n2C)cc(OC)c1OC	-5.6%	-31.0%	-2.1%	-1.4%	-3.8%
CCCCn1c(SC(C)C(N)=O)nc2cc(C(=O)OC)ccc2c1=O (centres undefined)	-3.3%	14.1µM*	-13.7%	0.4%	-3.8%
COc1ccc(NC(=O)CSc2nc(-c3cccc(C)c3)[nH]c2-c2ccccc2)cc1OC	14.3%	nt	nt	8.91µM*[quencher]	?
Cc1ccc(C(=O)NC(=S)/C=C2\N(C)c3ccccc3C2(C)C)cc1	2.7%	7.08µM*	5.62µM*	-16.0%	10µM*
O=S(=O)(NC1CCCc2ccccc21)c1cnc[nH]1 (centres undefined)	2.9%	12.6µM*	?	4.0%	12.8%
COc1cccc(-c2nc(SCC(=O)NCC3CCCO3)c(-c3ccc(Cl)cc3)[nH]2)c1 (centres undefined)	9.1%	nt	nt	12.6µM*[quencher]	?
COC(=O)c1ccc(/C=N/Nc2nc3ccccc3[nH]2)cc1	9.4%	?	-8.0%	-27.6%	?
CC(C)Cn1c(CN2CCN(c3cccc(Cl)c3)CC2)nc2c1c(=O)[nH]c(=O)n2C	11.5%	nt	nt	6.3%	2.2%
O=c1c2c(nc3cc(-c4ccc(F)cc4)[nH]n13)CCCC2	-3.8%	8.91µM*	11.2µM*	1.6%	-2.9%
CCCCC(=O)NC(=S)NNC(=O)CC	-7.9%	7.94µM*	2.3%	-6.1%	?
CCOc1cc(/C=N/NC(=O)c2ccncc2)ccc1OC(=O)c1ccccc1	nt	8.5%	-1.6%	nt	nt
CCc1c(C)c2cc(Cl)c(O)c(CN3CCCC3)c2oc1=O	nt	0.7%	5.1%	nt	nt
Cc1cccc2sc(NC(=O)CNS(=O)(=O)c3ccc(Br)s3)nc12	-5.9%	11.2µM*	-26.5%	-23.6%	?
CCSc1nc2ccccc2[nH]1	5.8%	17.9%	-5.6%	-0.4%	-0.8%
O=C(COC(=O)c1cccc(S(=O)(=O)N2CCN(c3ccccc3)CC2)c1)NCc1ccco1	-2.4%	8.91µM*	10µM*	2.8%	2.4%
SMILES	Tau fibril FP	RORgamma inh	VP16 counter	Tau fluor cs	Tau fibril ThT
Cc1ccc(-n2c(Cc3ccccc3)n[nH]c2=S)c(C)c1	2.7%	1.58µM*	?	-5.9%	-6.6%
Cc1ccc(Cl)cc1NS(=O)(=O)c1ccc2c(c1)NC(=O)CCS2	-0.6%	nt	nt	-7.8%	4.2%
CSc1ccccc1NC(=S)N/N=C/c1cccn1Cc1ccc(F)cc1	10.1%	?	?	?	1.2%
CCc1ccccc1-n1nnc(-c2nc(-c3ccccc3F)no2)c1C	-8.1%	nt	nt	-6.5%	5.2%
Cc1c(C(=O)NC(=S)Nc2ccc(NC(=O)c3cccs3)cc2)oc2ccccc12	4.8%	?	?	?	?
CC(C)[C@H](N)C(=O)N1CCC(C(=O)N[C@@H](Cc2ccccc2)C(=O)NCc2ccc(F)cc2)CC1	nt	-10.1%	4.7%	nt	nt
Cc1cc(C)c(NC(=O)CSc2ccnc(=O)[nH]2)c(C)c1	-6.5%	nt	nt	-3.2%	-6.7%
Cc1ccc(NC(=S)NCc2cccs2)cc1	-8.7%	11.2µM*	?	-8.8%	-9.9%
COc1ccc(-c2cc(OC(=O)c3cccc(Cl)c3)c3c(C)oc(C)c3c(=O)c2)cc1	-0.1%	nt	nt	-11.9%	?
Clc1ccccc1Cn1cccc1C1=NC(Cc2ccccc2)CO1 (centres undefined)	-5.5%	nt	nt	-12.4%	-11.8%
Cn1c(CNC(=O)c2ccco2)nnc1SCC(=O)c1ccccc1	?	28.2µM*	17.7%	-8.1%	-4.0%
O=C(O)CC(C(=O)O)N1C(=O)/C(=C/C=C/c2ccco2)SC1=S (centres undefined)	?	-24.8%	-5.0%	-22.4%	12.6µM*
CN(C(=S)NC(=O)/C=C/c1ccc(F)cc1)C1CCCCC1	-7.1%	1.26µM*	2.51µM*	-24.6%	?
COc1ccc(Cl)cc1S(=O)(=O)NCc1ccncc1	nt	10.3%	1.3%	nt	nt
COc1cccc(-c2nc(SCC(=O)NC3CCCC3)c(-c3ccc(C)cc3)[nH]2)c1	?	nt	nt	11.2µM*[quencher]	-16.3%
CC1(C)CC(=O)C(C(O)c2ccccc2)C(C)(C)N1 (centres undefined)	nt	?	-9.6%	nt	nt
Cc1cccn2c(=O)c3cc(C(N)=S)c(=N)n(CCCOC(C)C)c3nc12	-5.8%	-18.9%	-10.3%	-7.5%	?
Cc1ccc(C(F)(F)F)cc1NC(N)=S	4.7%	-31.9%	-4.3%	1.1%	-1.8%
Cc1ccc2cccc(NC(=S)NC(=O)c3ccn(C)n3)c2n1	-11.3%	5.01µM*	5.62µM*	-17.8%	-19.5%
COc1ccc(O)c(CNn2c(-c3ccc(Br)cc3)nc3ccccc3c2=O)c1	14.9%	-2.5%	-5.8%	?	-15.7%
COc1ccc(/C=C2/C(=O)N(c3nc4ccccc4s3)N=C2CSc2ccc(Cl)cc2)cc1	-11.6%	14.1µM*	12.6µM*	?	?
O=C(CC1SC(=O)N(c2ccccc2)C1=O)Nc1ccc(Br)cc1 (centres undefined)	3.7%	-26.0%	7.3%	-24.8%	?
Nc1nc2c(nc(Br)n2C2CC(O)C(CO)O2)c(=O)[nH]1 (centres undefined)	-1.9%	21.3%	5.0%	3.0%	3.8%
Cc1cccc2cc(C#N)c(NCCCNS(=O)(=O)c3ccc(Cl)cc3)nc12	-9.9%	14.1%	?	?	-3.7%
CCCC(=O)NC(c1ccc(Cl)cc1)c1ccc2cccnc2c1O (centres undefined)	nt	2.24µM*	2.82µM*	nt	nt
